Measurements: the supplement of paper PMC8975748
Counter-ions that a name gives are not always drawn.

Tested on: Saccharomyces cerevisiae BY4741 SeMeCo community
Test: z-score of subpopulation abundance vs DMSO median, subpopulation auxotrophic for HLM; higher = larger share of this subpopulation than in DMSO controls
Conditions: 10 µM; 24 h; SM minimal medium; subpopulation (auxotrophy): HLM
Method: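 Fluorescent four-plasmid SeMeCo (self-establishing metabolically cooperating S. cerevisiae BY4741 community; plasmids pH-mRuby2, pL-mWasabi, pU-eCFP, pM-TagRFP657) was grown 24 h in minimal SM medium with each Selleck FDA-approved drug at 10 µM in 384-well plates. Cells were fixed and imaged by high-content confocal microscopy. For each auxotrophic subpopulation (and the prototroph), a z-score gives the deviation from the DMSO vehicle-control population median.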

| SMILES | z-score of subpopulation abundance |
| --- | --- |
| CC1=C(C(=O)OCCN(Cc2ccccc2)c2ccccc2)C(c2cccc([N+](=O)[O-])c2)C(P2(=O)OCC(C)(C)CO2)=C(C)N1 (stereo not given) [Efonidipine] | 1.02 |
| C#CCN[C@@H]1CCc2ccccc21 [Rasagiline Mesylate] | -0.04 |
| CCN(CC)CCOC(=O)c1ccc(N)cc1 [Procaine] | -1.03 |
| Oc1ccc(C2CNCCc3c2cc(O)c(O)c3Cl)cc1 (stereo not given) [Fenoldopam mesylate] | 0.63 |
| Cc1onc(-c2ccccc2)c1C(=O)N[C@@H]1C(=O)N2[C@@H]1SC(C)(C)[C@@H]2C(=O)O [Oxacillin sodium monohydrate] | -0.54 |
| Cc1nccn1CC1CCc2c(c3ccccc3n2C)C1=O (stereo not given) [Ondansetron Hydrochloride Dihydrate] | -0.48 |
| C#C[C@]1(O)CC[C@H]2[C@@H]3CCC4=Cc5oncc5C[C@]4(C)[C@H]3CC[C@@]21C [Danazol] | -0.39 |
| CN1[C@@H](CC(=O)c2ccccc2)CCC[C@H]1C[C@H](O)c1ccccc1 [Lobeline hydrochloride] | -0.48 |
| C#CCC(Cc1cnc2nc(N)nc(N)c2n1)c1ccc(C(=O)N[C@@H](CCC(=O)O)C(=O)O)cc1 (stereo not given in full) [Pralatrexate] | 4.47 |
| Cc1nc(=O)c2cc(CN(C)c3ccc(C(=O)N[C@@H](CCC(=O)O)C(=O)O)s3)ccc2[nH]1 [Raltitrexed] | -0.97 |
| CSCC1CN(/N=C/c2ccc([N+](=O)[O-])o2)C(=O)O1 (stereo not given) [Nifuratel] | 2.19 |
| COc1cc2c(cc1OC)C(=O)C(CC1CCN(Cc3ccccc3)CC1)C2 (stereo not given) [Donepezil HCl] | 0.49 |
| C[C@@H](O)[C@H]1C(=O)N2C(C(=O)O)=C(S[C@@H]3CN[C@H](CNS(N)(=O)=O)C3)[C@H](C)[C@H]12 [Doripenem Hydrate] | -0.78 |
| CN[C@@H]1[C@@H](O)[C@@H](O[C@@H]2[C@@H](O)[C@H](O[C@H]3O[C@H](CN)[C@@H](O)[C@H](O)[C@H]3O)[C@@H](N)C[C@H]2NC(=O)[C@@H](O)CN)OC[C@]1(C)O [Isepamicin Sulphate] | -0.7 |
| CC1(C)S[C@@H]2[C@H](NC(=O)[C@H](NC(=O)N3CCNC3=O)c3ccccc3)C(=O)N2[C@H]1C(=O)O [Azlocillin sodium salt] | -0.3 |
| CO/N=C(\C(=O)N[C@@H]1C(=O)N2C(C(=O)O)=CCS[C@H]12)c1csc(N)n1 [Ceftizoxime] | -0.37 |
| CC1(C)[C@H](C(=O)O)N2C(=O)C[C@H]2S1(=O)=O [Sulbactam] | -1.04 |
| O=c1[nH]cnc2c1ncn2[C@@H]1O[C@H](CO)[C@@H](O)[C@H]1O [Isoprinosine] | -0.33 |
| N[C@@H]1CN(c2c(F)cc3c(=O)c(C(=O)O)cn([C@@H]4C[C@@H]4F)c3c2Cl)CC12CC2 [Sitafloxacin Hydrate] | -0.5 |
| CCc1c2c(nc3ccc(OC(=O)N4CCC(N5CCCCC5)CC4)cc13)-c1cc3c(c(=O)n1C2)COC(=O)[C@]3(O)CC [Irinotecan HCl Trihydrate] | 0.91 |

| SMILES | z-score of subpopulation abundance |
| --- | --- |
| Nc1ccc(C(=O)O)c(O)c1 [4-Aminosalicylic acid] | -0.9 |
| CN1CCC(=C2c3ccccc3C=Cc3ccccc32)CC1 [Cyproheptadine hydrochloride] | -0.45 |
| COc1cc(NS(=O)(=O)c2ccc(N)cc2)ncn1 [Sulfamonomethoxine] | -0.64 |
| CCOc1cc(N)c(Cl)cc1C(=O)NCC1CN(Cc2ccc(F)cc2)CCO1 (stereo not given) [Mosapride Citrate] | 0.62 |
| CO/N=C(\C(=O)N[C@@H]1C(=O)N2C(C(=O)OC(C)OC(C)=O)=C(COC(N)=O)CS[C@H]12)c1ccco1 (stereo not given in full) [Cefuroxime axetil] | -0.11 |
| CC[C@H](C)C(=O)O[C@H]1C[C@H](O)C=C2C=C[C@H](C)[C@H](CC[C@@H](O)C[C@@H](O)CC(=O)O)[C@H]21 [Pravastatin] | -0.51 |
| COCC1=C(C(=O)OC(C)OC(=O)OC(C)C)N2C(=O)[C@@H](NC(=O)/C(=N\OC)c3csc(N)n3)[C@H]2SC1 (stereo not given in full) [Cefpodoxime proxetil] | -0.08 |
| CONC(=O)Nc1ccc(-c2sc3c(c2CN(C)C)c(=O)n(-c2ccc(OC)nn2)c(=O)n3Cc2c(F)cccc2F)cc1 [Relugolix] | -0.07 |
| CCN1CCCC1CNC(=O)c1cc(S(=O)(=O)CC)c(N)cc1OC (stereo not given) [Amisulpride] | -0.87 |
| CCOC(=O)OC(C)OC1=C(C(=O)Nc2ccccn2)N(C)S(=O)(=O)c2ccccc21 (stereo not given) [Ampiroxicam] | -0.4 |
| COc1cccc2c1C(=O)c1c(O)c3c(c(O)c1C2=O)C[C@@](O)(C(C)=O)C[C@@H]3O[C@H]1C[C@H](N)[C@H](O)[C@H](C)O1 [Daunorubicin HCl] | -0.29 |
| CCn1cc(C(=O)O)c(=O)c2cc(F)c(N3CCN(C)CC3)cc21 [Pefloxacin Mesylate] | -0.1 |
| CN(CCOc1ccc(NS(C)(=O)=O)cc1)CCc1ccc(NS(C)(=O)=O)cc1 [Dofetilide] | -0.86 |
| Cc1ccsc1/C=C/C1=NCCCN1C [Morantel tartrate] | -0.2 |
| Cc1cc(-n2c(=O)[nH]c(=O)n(C)c2=O)ccc1Oc1ccc(SC(F)(F)F)cc1 [Toltrazuril] | -0.31 |
| C[C@H]1NCc2cc(-c3ccc4c(=O)c(C(=O)O)cn(C5CC5)c4c3OC(F)F)ccc21 [Garenoxacin] | 0.1 |
| Fc1ccc([C@@H]2CCNC[C@H]2COc2ccc3c(c2)OCO3)cc1 [Paroxetine mesylate] | 0.34 |
| NC[C@H]1O[C@H](O[C@H]2[C@H](O)[C@@H](O[C@H]3O[C@H](CO)[C@@H](O)[C@H](N)[C@H]3O)[C@H](N)C[C@@H]2N)[C@H](N)C[C@@H]1O [Tobramycin] | -1.18 |
| CC(C)(C)CC(C)(C)c1ccc(OCCOCC[N+](C)(C)Cc2ccccc2)cc1 [Benzethonium Chloride] | -0.12 |
| CCC(C)(C)c1ccc(CC(C)CN2C[C@@H](C)O[C@@H](C)C2)cc1 (stereo not given in full) [Amorolfine HCl] | 10.3 |
